# Source: PubChem BioAssay (EPA / NIEHS)
# Results filed as inconclusive are left out. The source made the active and inactive calls. How the source made its calls, unless noted: active means hit-call score of the fitted dose curve at least 0.9, where 1 is the maximum; inactive means score below 0.9.
# Legend:
# [1] = molecular target: human Peroxisome Proliferator-activated Receptor delta (PPARd), PPARD (gene 5467) (UniProt Q03181); assay: ATG_PPARd_TRANS: Attagene TRANS-FACTORIAL HepG2 Assay for human Peroxisome Proliferator-activated Receptor delta (PPARd) (AID 2283002; active means hit-call score of the fitted dose curve at least 0.9, where 1 is the maximum)
# human Peroxisome Proliferator-activated Receptor delta (PPARd), PPARD (gene 5467), sequence (Q03181 whole entry, looked up, the tested form may be a part): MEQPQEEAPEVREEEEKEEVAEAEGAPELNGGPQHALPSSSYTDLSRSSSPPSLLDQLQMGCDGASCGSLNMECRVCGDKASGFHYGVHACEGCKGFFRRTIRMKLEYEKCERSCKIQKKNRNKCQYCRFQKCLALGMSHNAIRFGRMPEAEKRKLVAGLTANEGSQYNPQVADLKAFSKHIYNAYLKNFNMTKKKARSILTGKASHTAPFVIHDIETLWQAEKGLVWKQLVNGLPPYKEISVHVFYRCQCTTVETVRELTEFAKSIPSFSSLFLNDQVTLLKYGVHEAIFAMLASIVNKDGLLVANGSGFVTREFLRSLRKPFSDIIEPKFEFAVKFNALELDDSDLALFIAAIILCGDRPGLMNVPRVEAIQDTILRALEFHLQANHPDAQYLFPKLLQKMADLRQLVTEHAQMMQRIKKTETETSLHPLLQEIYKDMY
# How it was run: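 HepG2 cells transiently transfected with GAL4-UAS multiplexed reporter units driven by exogenous chimeric NR-GAL4 proteins; 24 h compound exposure. Reporter mRNA measured by RT-PCR, 6-FAM primer extension, HpaI digestion and capillary electrophoresis; gain of signal fitted relative to DMSO.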
# [2] = read-out: Intercellular Adhesion Molecule 1 (ICAM1), ICAM1 (gene 3383); assay: BSK_3C_ICAM1: BioMAP Diversity Plus: 3C Assay for Intercellular Adhesion Molecule 1 (ICAM1) Biomarker Activity (AID 2283003); settings: primary human endothelial cells (HUVEC); actives raise or lower the signal
# How it was run: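 Chemicals are dosed onto primary human umbilical vein endothelium (3C system). After 24 h, ICAM-1 is measured by ELISA, and responses are fitted bidirectionally relative to DMSO.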
# [3] = BSK_3C_Proliferation: Cell Proliferation Assessment in the BioMAP Diversity Plus: 3C Assay (AID 2283006); settings: primary human endothelial cells (HUVEC);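 on AC50: potency may reflect either rise or fall in cell number versus DMSO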
# How it was run: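 Cells (human umbilical vein endothelial, sub-confluent) receive test chemical; after 48 h they are fixed in 10% trichloroacetic acid, stained with 0.1% SRB and read at 560 nm. Activity is referenced to DMSO, fitting increases and decreases.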
# [4] = molecular target: Peroxisome proliferator-activated receptor gamma (Homo sapiens) (UniProt P37231); assay: ATG_PPARg_TRANS: Attagene TRANS-FACTORIAL HepG2 Assay for human Peroxisome Proliferator-activated Receptor-gamma (PPARg) (AID 2283007; active means hit-call score of the fitted dose curve at least 0.9, where 1 is the maximum)
# Peroxisome proliferator-activated receptor gamma (Homo sapiens), sequence (P37231 whole entry, looked up, the tested form may be a part): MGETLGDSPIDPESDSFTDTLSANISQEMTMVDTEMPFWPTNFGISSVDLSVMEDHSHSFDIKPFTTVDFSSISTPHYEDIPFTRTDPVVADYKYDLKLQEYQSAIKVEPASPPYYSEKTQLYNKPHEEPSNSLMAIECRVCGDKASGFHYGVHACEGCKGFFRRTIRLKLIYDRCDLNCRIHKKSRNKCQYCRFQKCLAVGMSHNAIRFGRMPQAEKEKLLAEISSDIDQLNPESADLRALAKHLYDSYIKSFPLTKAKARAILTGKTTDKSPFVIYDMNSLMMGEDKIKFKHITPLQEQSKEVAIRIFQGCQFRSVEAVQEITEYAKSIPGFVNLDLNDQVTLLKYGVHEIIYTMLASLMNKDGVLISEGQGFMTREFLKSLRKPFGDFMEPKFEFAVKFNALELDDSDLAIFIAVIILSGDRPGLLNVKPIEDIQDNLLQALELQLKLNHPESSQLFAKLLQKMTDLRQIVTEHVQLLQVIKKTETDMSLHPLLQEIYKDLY
# How it was run: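 Gain-of-signal endpoint relative to DMSO, derived from reporter mRNA levels quantified by RT-PCR and capillary electrophoresis. Cells were HepG2 transiently expressing a chimeric NR-Gal4 construct with GAL4-UAS reporters, exposed to chemicals for 24 h.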
# [5] = molecular target: human RAR-related Orphan Receptor gamma (RORg), RORC (gene 6097) (UniProt P51449); assay: ATG_RORg_TRANS: Attagene TRANS-FACTORIAL HepG2 Assay for human RAR-related Orphan Receptor gamma (RORg) (AID 2283011; active means hit-call score of the fitted dose curve at least 0.9, where 1 is the maximum)
# human RAR-related Orphan Receptor gamma (RORg), RORC (gene 6097), sequence (P51449 whole entry, looked up, the tested form may be a part): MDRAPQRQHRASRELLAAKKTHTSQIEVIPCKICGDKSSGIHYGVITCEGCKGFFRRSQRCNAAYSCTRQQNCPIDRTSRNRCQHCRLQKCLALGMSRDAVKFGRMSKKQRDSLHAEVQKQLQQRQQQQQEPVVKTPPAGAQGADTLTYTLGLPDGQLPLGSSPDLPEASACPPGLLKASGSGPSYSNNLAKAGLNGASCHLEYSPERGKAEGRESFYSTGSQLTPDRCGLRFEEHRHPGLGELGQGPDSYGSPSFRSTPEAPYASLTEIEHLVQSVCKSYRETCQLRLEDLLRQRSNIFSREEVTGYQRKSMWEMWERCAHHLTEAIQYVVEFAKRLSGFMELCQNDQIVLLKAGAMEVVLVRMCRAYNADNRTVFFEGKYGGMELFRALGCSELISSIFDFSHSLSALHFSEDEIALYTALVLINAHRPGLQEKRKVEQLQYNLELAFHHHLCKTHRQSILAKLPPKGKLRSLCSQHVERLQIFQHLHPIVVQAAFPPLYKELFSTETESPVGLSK
# How it was run: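 HepG2 cells transiently transfected with GAL4-UAS reporter units and chimeric RORg-Gal4 construct; after 24 h chemical exposure, reporter mRNA measured by RT-PCR with fluorescent capillary electrophoresis, gain of signal fitted against DMSO.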
# [6] = molecular target: Retinoic acid receptor RXR-alpha (Homo sapiens) (UniProt P19793); assay: ATG_RXRa_TRANS: Attagene TRANS-FACTORIAL HepG2 Assay for human Retinoid X Receptor alpha (RXRa) (AID 2283012; active means hit-call score of the fitted dose curve at least 0.9, where 1 is the maximum)
# Retinoic acid receptor RXR-alpha (Homo sapiens), sequence (P19793 whole entry, looked up, the tested form may be a part): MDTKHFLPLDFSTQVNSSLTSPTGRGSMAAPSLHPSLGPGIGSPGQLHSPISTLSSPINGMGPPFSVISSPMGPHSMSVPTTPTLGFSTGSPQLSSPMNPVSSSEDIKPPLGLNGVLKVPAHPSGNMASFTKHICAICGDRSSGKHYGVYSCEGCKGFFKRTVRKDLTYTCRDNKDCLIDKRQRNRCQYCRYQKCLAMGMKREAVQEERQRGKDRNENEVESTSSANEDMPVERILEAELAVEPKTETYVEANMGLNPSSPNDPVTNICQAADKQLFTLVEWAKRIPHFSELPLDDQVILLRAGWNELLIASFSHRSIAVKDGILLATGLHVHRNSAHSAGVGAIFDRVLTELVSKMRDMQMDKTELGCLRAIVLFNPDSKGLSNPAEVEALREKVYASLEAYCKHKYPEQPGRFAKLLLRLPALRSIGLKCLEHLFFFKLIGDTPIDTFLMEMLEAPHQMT
# How it was run: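 Measures exogenous chimeric NR-GAL4 activity in transfected HepG2 liver cells after 24 h of dosing. Induced reporter mRNA was detected by RT-PCR with capillary electrophoresis, and gain of signal was analysed against DMSO.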
# [7] = read-out: E-selectin (Homo sapiens) (UniProt P16581); assay: BSK_3C_Eselectin: BioMAP Diversity Plus: 3C Assay for Eselectin Biomarker Activity (AID 2283015); settings: primary human endothelial cells (HUVEC); actives raise or lower the signal;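 further: cell surface E-selectin protein quantified by ELISA 24 h after dosing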
# How it was run: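 Primary human umbilical vein endothelial cells (3C system), read 24 h after compound addition; E-selectin measured by ELISA. Bidirectional curve fitting against DMSO baseline; cytotoxicity by parallel SRB total-protein staining.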
# [8] = read-out: Interleukin-1 alpha (IL1a), IL1A (gene 3552); assay: BSK_BE3C_IL1a: BioMAP Diversity Plus: BE3C Assay for Interleukin-1 alpha (IL1a) Biomarker Activity (AID 2283016); settings: primary human bronchial epithelial cells; actives raise or lower the signal
# How it was run: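 Signal from IL-1a ELISA, taken 24 h after chemical dosing of human bronchial epithelial cells, is compared with DMSO as baseline using bidirectional curve fitting.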
# [9] = read-out: Monocyte Chemoattractant Protein-1 (MCP1), CCL2 (gene 6347); assay: BSK_3C_MCP1: BioMAP Diversity Plus: 3C Assay for Monocyte Chemoattractant Protein-1 (MCP1) Biomarker Activity (AID 2283017); settings: primary human endothelial cells (HUVEC); actives raise or lower the signal
# How it was run: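 Human umbilical vein endothelial cells (3C system) exposed to chemicals for 24 h; MCP-1 quantified by ELISA against the DMSO baseline with bidirectional fitting, and parallel SRB staining used to assess cytotoxicity.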
# [10] = read-out: Monocyte Chemoattractant Protein-1 (MCP1), CCL2 (gene 6347); assay: BSK_4H_MCP1: BioMAP Diversity Plus: 4H Assay for Monocyte Chemoattractant Protein-1 (MCP1) Biomarker Activity (AID 2283018); settings: primary human endothelial cells (HUVEC); actives raise or lower the signal
# How it was run: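 Endothelial cells from umbilical vein were treated with test chemical, then after 24 h MCP-1 levels were quantified by ELISA; endpoint values came from bidirectional fitting with DMSO as baseline of activity.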
# [11] = read-out: Human Leukocyte Antigen - DR isotype (HLADR), HLA-DRA (gene 3122); assay: BSK_3C_HLADR: BioMAP Diversity Plus: 3C Assay for Human Leukocyte Antigen - DR isotype (HLADR) Biomarker Activity (AID 2283019); settings: primary human endothelial cells (HUVEC); actives raise or lower the signal;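 on outcome: ELISA of cell-surface HLA-DR on HUVEC 24 h after dosing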
# How it was run: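 HUVEC monoculture, HLA-DR measured by ELISA 24 h after chemical dosing. Fitted bidirectionally against DMSO baseline; parallel SRB staining assessed cytotoxicity, with 3C proliferation read by SRB at 48 h.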
# [12] = read-out: Interleukin-8 (IL8), CXCL8 (gene 3576); assay: BSK_3C_IL8: BioMAP Diversity Plus: 3C Assay for Interleukin-8 (IL8) Biomarker Activity (AID 2283020); settings: primary human endothelial cells (HUVEC); actives raise or lower the signal
# How it was run: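 Endothelial primary cells of human umbilical vein origin are dosed with chemical; after 24 h the IL-8 biomarker is measured by ELISA, and concentration–response is fitted in both directions versus DMSO.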
# [13] = read-out: Monokine induced gamma interferon (MIG), CXCL9 (gene 4283); assay: BSK_3C_MIG: BioMAP Diversity Plus: 3C Assay for Monokine induced gamma interferon (MIG) Biomarker Activity (AID 2283021); settings: primary human endothelial cells (HUVEC); actives raise or lower the signal
# How it was run: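 Endothelial primary cells (human umbilical vein) are dosed with test chemical in the 3C system. MIG levels are measured by ELISA at 24 h and fitted in both directions relative to DMSO.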
# [14] = molecular target: Nuclear receptor subfamily 1 group I member 2 (Homo sapiens) (UniProt O75469); assay: ATG_PXR_TRANS: Attagene TRANS-FACTORIAL HepG2 Assay for human Pregnane X Receptor (PXR) (AID 2283008; active means hit-call score of the fitted dose curve at least 0.9, where 1 is the maximum)
# Nuclear receptor subfamily 1 group I member 2 (Homo sapiens), sequence (O75469 whole entry, looked up, the tested form may be a part): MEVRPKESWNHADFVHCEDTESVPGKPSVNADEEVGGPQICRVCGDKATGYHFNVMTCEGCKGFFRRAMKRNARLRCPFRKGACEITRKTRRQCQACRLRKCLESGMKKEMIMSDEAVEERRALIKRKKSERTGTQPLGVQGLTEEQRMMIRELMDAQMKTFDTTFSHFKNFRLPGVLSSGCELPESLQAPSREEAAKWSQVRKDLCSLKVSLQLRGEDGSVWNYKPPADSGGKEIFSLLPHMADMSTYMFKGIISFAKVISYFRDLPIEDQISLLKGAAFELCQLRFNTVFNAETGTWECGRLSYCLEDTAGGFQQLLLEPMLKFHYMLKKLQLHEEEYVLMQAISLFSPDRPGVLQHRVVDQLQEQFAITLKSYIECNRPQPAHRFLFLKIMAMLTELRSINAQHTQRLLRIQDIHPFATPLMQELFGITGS
# How it was run: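 HepG2 transfected (FuGene 6) with GAL4-UAS reporter units + PXR-Gal4 chimera; dosed 24 h. Total RNA → oligo(dT) RT → PCR → 6-FAM primer extension → HpaI cut → CE. Gain-of-signal vs DMSO.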
# [15] = molecular target: human RAR-related Orphan Receptor beta (RORb), RORB (gene 6096) (UniProt Q92753); assay: ATG_RORb_TRANS: Attagene TRANS-FACTORIAL HepG2 Assay for human RAR-related Orphan Receptor beta (RORb) (AID 2283010; active means hit-call score of the fitted dose curve at least 0.9, where 1 is the maximum)
# human RAR-related Orphan Receptor beta (RORb), RORB (gene 6096), sequence (Q92753 whole entry, looked up, the tested form may be a part): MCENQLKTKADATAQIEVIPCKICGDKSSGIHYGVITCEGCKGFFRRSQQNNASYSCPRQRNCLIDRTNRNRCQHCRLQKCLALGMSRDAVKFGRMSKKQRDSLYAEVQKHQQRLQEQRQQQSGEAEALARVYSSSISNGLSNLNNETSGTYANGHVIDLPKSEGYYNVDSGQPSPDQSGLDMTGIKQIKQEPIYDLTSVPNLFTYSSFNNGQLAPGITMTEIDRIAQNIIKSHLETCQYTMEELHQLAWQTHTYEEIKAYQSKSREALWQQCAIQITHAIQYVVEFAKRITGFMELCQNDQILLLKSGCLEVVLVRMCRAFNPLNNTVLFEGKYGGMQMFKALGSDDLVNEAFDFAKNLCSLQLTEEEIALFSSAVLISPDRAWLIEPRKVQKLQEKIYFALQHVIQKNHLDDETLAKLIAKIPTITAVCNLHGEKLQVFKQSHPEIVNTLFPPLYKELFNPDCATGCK
# How it was run: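 Transfect HepG2 with multiple GAL4-UAS reporter transcription units; dose chemicals for 24 h; isolate RNA, reverse-transcribe and PCR-amplify reporter sequences; label, digest and resolve fragments by capillary electrophoresis; fit increases relative to DMSO.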
# [16] = molecular target: human Retinoid X Receptor beta (RXRb), RXRB (gene 6257) (UniProt P28702); assay: ATG_RXRb_TRANS: Attagene TRANS-FACTORIAL HepG2 Assay for human Retinoid X Receptor beta (RXRb) (AID 2283013; active means hit-call score of the fitted dose curve at least 0.9, where 1 is the maximum)
# human Retinoid X Receptor beta (RXRb), RXRB (gene 6257), sequence (P28702 whole entry, looked up, the tested form may be a part): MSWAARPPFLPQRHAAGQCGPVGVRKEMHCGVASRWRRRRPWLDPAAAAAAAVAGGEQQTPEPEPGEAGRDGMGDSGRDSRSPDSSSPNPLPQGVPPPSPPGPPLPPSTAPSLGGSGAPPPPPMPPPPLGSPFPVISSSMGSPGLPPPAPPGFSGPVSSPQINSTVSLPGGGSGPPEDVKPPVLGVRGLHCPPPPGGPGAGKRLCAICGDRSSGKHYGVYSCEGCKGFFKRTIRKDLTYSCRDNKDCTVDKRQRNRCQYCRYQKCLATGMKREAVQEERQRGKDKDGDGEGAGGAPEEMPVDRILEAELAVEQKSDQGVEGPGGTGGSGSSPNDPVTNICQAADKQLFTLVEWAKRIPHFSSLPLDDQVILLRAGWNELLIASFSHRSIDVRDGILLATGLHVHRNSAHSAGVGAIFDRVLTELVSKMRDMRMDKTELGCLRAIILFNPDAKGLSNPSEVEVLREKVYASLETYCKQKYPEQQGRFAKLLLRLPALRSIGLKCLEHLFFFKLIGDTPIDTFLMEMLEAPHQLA
# How it was run: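 Chimeric receptor-Gal4 activity was assessed in transiently transfected human HepG2 cells after 24 h exposure. Transcripts from GAL4-UAS reporters were quantified by fluorescent RT-PCR and capillary electrophoresis, with DMSO as negative control and baseline.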
# [17] = molecular target: human Thyroid Receptor alpha (THRa1), THRA (gene 7067) (UniProt P10827); assay: ATG_THRa1_TRANS: Attagene TRANS-FACTORIAL HepG2 Assay for human Thyroid Receptor alpha (THRa1) (AID 2283014; active means hit-call score of the fitted dose curve at least 0.9, where 1 is the maximum)
# human Thyroid Receptor alpha (THRa1), THRA (gene 7067), sequence (P10827 whole entry, looked up, the tested form may be a part): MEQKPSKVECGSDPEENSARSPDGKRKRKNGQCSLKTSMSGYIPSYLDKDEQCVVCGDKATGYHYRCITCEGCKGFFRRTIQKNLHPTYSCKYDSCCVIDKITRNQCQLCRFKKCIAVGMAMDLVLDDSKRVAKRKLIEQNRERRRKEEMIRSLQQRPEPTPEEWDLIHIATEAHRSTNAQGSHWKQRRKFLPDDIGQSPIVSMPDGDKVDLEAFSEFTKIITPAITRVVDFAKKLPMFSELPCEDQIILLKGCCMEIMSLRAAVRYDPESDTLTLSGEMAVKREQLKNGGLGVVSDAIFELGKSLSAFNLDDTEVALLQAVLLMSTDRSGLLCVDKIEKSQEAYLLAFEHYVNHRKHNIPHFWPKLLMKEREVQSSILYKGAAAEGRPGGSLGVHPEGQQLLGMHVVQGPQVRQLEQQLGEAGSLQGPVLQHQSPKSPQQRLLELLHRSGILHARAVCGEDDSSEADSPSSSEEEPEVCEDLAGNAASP
# How it was run: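 HepG2 cells transiently transfected with chimeric NR-Gal4 and GAL4-UAS reporter units, dosed 24 h. Reporter mRNA quantified by RT-PCR, fluorescent labeling, HpaI digestion and capillary electrophoresis; gain-of-signal fit versus DMSO.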
# E-selectin (Homo sapiens), sequence (P16581 whole entry, looked up): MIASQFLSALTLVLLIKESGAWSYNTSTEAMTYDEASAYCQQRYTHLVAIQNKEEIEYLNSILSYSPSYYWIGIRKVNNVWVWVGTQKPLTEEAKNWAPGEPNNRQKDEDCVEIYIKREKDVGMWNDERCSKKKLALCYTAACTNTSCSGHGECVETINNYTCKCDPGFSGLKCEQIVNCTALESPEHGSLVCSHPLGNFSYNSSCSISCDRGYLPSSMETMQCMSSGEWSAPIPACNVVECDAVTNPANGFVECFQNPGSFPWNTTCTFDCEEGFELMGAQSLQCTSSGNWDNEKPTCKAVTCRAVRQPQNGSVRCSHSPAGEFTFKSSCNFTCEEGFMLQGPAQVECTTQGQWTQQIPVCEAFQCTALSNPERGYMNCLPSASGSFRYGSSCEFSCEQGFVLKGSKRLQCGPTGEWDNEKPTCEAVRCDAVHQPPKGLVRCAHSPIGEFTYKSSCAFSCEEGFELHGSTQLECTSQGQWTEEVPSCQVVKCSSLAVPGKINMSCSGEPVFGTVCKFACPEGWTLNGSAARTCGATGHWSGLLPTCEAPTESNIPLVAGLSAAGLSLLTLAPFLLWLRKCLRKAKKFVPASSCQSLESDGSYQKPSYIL
structure (smiles),measurement,setting,value
COc1cc(S(=O)(=O)O)c(C)cc1N=Nc1c(O)ccc2cc(S(=O)(=O)O)ccc12,outcome,[1],inactive
same,outcome,[2],inactive
same,outcome,[3],inactive
same,outcome,[4],inactive
same,outcome,[5],inactive
same,outcome,[6],inactive
same,outcome,[7],inactive
same,outcome,[8],inactive
same,outcome,[9],inactive
same,outcome,[10],inactive
same,outcome,[11],inactive
same,outcome,[12],inactive
same,outcome,[13],inactive
NCC1(Cc2noc(=O)[nH]2)CCCCC1,outcome,[2],inactive
same,outcome,[3],inactive
same,outcome,[14],inactive
same,outcome,[15],inactive
same,outcome,[5],inactive
same,outcome,[6],inactive
same,outcome,[7],inactive
same,outcome,[8],inactive
same,outcome,[9],inactive
same,outcome,[10],inactive
same,outcome,[11],inactive
same,outcome,[12],inactive
same,outcome,[13],inactive
Nc1ccc2c(c1)C(=O)c1ccccc1C2=O,outcome,[2],inactive
same,outcome,[3],inactive
same,AC50,[4],21 µM (active)
same,outcome,[14],inactive
same,outcome,[5],inactive
same,outcome,[6],inactive
same,outcome,[16],inactive
same,outcome,[17],inactive
same,outcome,[7],inactive
same,outcome,[8],inactive
same,outcome,[9],inactive
same,outcome,[10],inactive
same,outcome,[11],inactive
same,outcome,[12],inactive
same,outcome,[13],inactive
CC(C)c1ccc(C(=O)N=C(N)N)cc1S(C)(=O)=O,outcome,[1],inactive
same,outcome,[2],inactive
same,outcome,[3],inactive
same,outcome,[4],inactive
same,outcome,[14],inactive
same,outcome,[5],inactive
same,outcome,[17],inactive
same,outcome,[7],inactive
same,outcome,[8],inactive
same,outcome,[9],inactive
same,outcome,[10],inactive
same,outcome,[11],inactive
same,outcome,[12],inactive
same,outcome,[13],inactive
CCc1c(C(=O)NN2CCCCC2)nn(-c2ccc(Cl)cc2Cl)c1-c1ccc(Br)cc1,outcome,[1],inactive
same,outcome,[2],inactive
same,AC50,[3],6.79 µM (active)
same,AC50,[4],0.0976 µM (active)
same,outcome,[14],inactive
same,outcome,[6],inactive
same,outcome,[7],inactive
same,outcome,[8],inactive
same,AC50,[9],7.54 µM (active)
same,AC50,[10],5.41 µM (active)
same,AC50,[11],10.4 µM (active)
same,AC50,[12],7.69 µM (active)
same,outcome,[13],inactive
